# Screens (PubChem)
# The list is not random: actives were taken first. Their share in the collection is about 5.2%.
# Tau FP inhib: qHTS for Inhibitors of Tau Fibril Formation, Fluorescence Polarization; Microtubule-associated protein tau (Homo sapiens), P10636; K18 P301L tau heparin fibrillization, Alexa594 FP, 6 h; Potency, µM (series often up to 57.7 µM), for the others: top-dose activity, negative = inhibition, hits mostly inhibitors; 0.39% of 280,000 active; note: potency is the fitted concentration of half-maximal effect; nearly all actives have a fitted effect of over 55% in size
# Target sequence (P10636 561-689 P618L limits assumed): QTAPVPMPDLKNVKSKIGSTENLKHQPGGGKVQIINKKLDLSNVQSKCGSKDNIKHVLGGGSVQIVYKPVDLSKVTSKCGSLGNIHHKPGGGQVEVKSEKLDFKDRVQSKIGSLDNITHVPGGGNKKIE
#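 Heparin (20 uM) drove fibril formation of recombinant tau K18 P301L, 15 uM unlabeled with 0.24 uM Alexa 594 label, for 6 hr at 37 C in 100 mM sodium acetate pH 7. Fluorescence polarization (555/632 nm) read 1 hr after 30 uM ThT.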
# FBPA coupling cs: qHTS Assay for Inhibitors of Fructose-1,6-bisphosphate Aldolase from Giardia Lamblia: Coupling assay counterscreen. coupling enzyme system counterscreen, AmpLite Red fluorescence. 0.67% of 290,000 active. activity change, negative = inhibition, % at 58.2 µM, hits read low; in the data active = activity change below about -30%
#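 First, compound is pin-transferred into glyceraldehyde-3-phosphate coupling-enzyme reagent at 57.5 uM final and held 10 min at RT. Next, substrate, coupling system and AmpLite Red are added. After 20 min RT, fluorescence (525/598 nm) is read.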
# Sfp PPTase inh: qHTS Assay for Inhibitors of Bacillus subtilis Sfp phosphopantetheinyl transferase (PPTase) | 4'-phosphopantetheinyl transferase ffp (Bacillus subtilis), Q9F4F7 | Biochemical Sfp PPTase activity, qHTS | Potency, µM, for inactives: largest response in the series, negative = inhibition, most hits filed as inhibitors | 3.5% of 310,000 active | AID 1490, 2009;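 note: the enzyme is Sfp with the accession as filed and its product quenches rhodamine fluorescence; potency is the fitted concentration of half-maximal effect; 0% = enzyme reaction without inhibitor and -100% = no enzyme wells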
#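 Fluorescence-quenching assay: 15 nM Sfp-PPTase preincubated 15 min at room temperature with compound, then 5 uM rhodamine-CoA and 12.5 uM BHQ-2-labelled YbbR peptide added. Fluorescence (ex 525/em 598 nm) read at start and after 30 min; difference gives rate.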
# Tau fluor cs: Counterscreen qHTS for Inhibitors of Tau Fibril Formation, Fluorescence Polarization; 0.93% of 280,000 active; tau K18 P301L Alexa594 fluorescence, heparin fibrillization; Potency, µM (doses to about 57.7 µM), inactives show at the highest dose activity change, negative = decrease; note: potency is the fitted concentration of half-maximal effect; nearly all actives have a fitted effect of over 55% in size
#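 Human K18 P301L tau (15 uM unlabeled plus 0.24 uM Alexa 594-labeled, final) in 100 mM sodium acetate pH 7 was mixed with compound and 20 uM heparin and incubated 6 hr at 37 C.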
# Tau fibril ThT: qHTS for Inhibitors of Tau Fibril Formation, Thioflavin T Binding. recombinant tau K18 P301L, heparin-induced fibrillization, ThT fluorescence. Potency, µM (titrated, usually from 57.4 µM), for the others: at the highest dose activity, negative = inhibition, most hits filed as inhibitors. 2.1% of 270,000 active. AID 1460, 2008; note: potency is the fitted concentration of half-maximal effect; nearly all actives have a fitted effect of over 55% in size
#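 Fibril formation assay: tau K18 P301L at 15 uM with trace Alexa 594 label, heparin inducer 20 uM, pH 7 sodium acetate buffer, 37 C for 6 hr; endpoint ThT signal.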
# * hit, by the source's call; ? = inconclusive; . = no result shown; ! = not active in a repeat; [ ] = another dose, or the depositor's remark. Unless noted, calls come from the whole dose curve; as a rule, active = well fitted curve in the direction sought with a large enough effect; inconclusive = small, poorly fitted or top-dose-only effect, or another doubt; inactive = no such curve, though single readings can be large; an effect the other way counts as inactive or inconclusive. Unless noted, % is set by controls: 0 for no effect and ±100 for the full control effect.
SMILES,Tau FP inhib,FBPA coupling cs,Sfp PPTase inh,Tau fluor cs,Tau fibril ThT
Cc1nnc(SCC(=O)NCc2ccco2)[nH]c1=O,-7%,-11,56µM*,-14%,?
CCOc1cc(/C=N/NC(=O)Cn2nc([N+](=O)[O-])cc2C)ccc1OCc1ccc(F)cc1,?,3,45µM*,?,-4%
Cc1ccc2c(c1)C(c1ccc(F)cc1)N(C(=O)COc1ccc(Cl)cc1Cl)CC(=O)N2 (stereo not drawn),-9%,.,.,-19%,-11%
Cc1nc2ccc(NC(=S)NC3CC3)cc2nc1C,13%,-5,4%,9%,3%
Cc1ccn2c(Nc3ccc4c(c3)OCO4)c(-c3ccc(O)cc3)nc2c1,3%,1,-5%,18µM*[quencher],?
CCOc1ccc(-n2c(-c3ccco3)n[nH]c2=S)cc1,-8%,4,50µM*,-16%,-12%
COc1ccc(-c2[nH]c3ccccc3c2SCCNC(=O)c2cc3ccccc3oc2=O)cc1,14%,-1,9%,11µM*[quencher],?
CCN(C(=O)Cn1c(=O)n(CCCS(=O)(=O)C2CCCCC2)c(=O)c2ccccc21)c1cccc(C)c1,5%,.,.,-8%,-12%
O=C(COc1ccc(Cl)cc1)Nc1ccc(C(=O)OCc2cc(=O)n3ccsc3n2)cc1,?,.,.,-28%,-3%
Cc1ccc(NS(=O)(=O)c2cccs2)nc1,.,-3,9%,.,.
CCn1c(O)c(C=NC2CCCC2)sc1=S,1%,-5,-8%,-23%,-14%
CCC(=O)N(CCC(c1ccccc1)c1ccco1)Cc1cccs1 (stereo not drawn),-4%,5,50µM*,-14%,?
CN(C)Cc1ccccc1-c1cc(N(C)C)ncn1,-3%,0,-8%,-11%,-6%
COc1cc(-c2nc3cnccn3c2Nc2ccc(C(C)C)cc2)ccc1O,-3%,-1,11%,?,-8%
COc1ccc(OCC(=O)Nc2ccc(N3CCCCC3)cc2)cc1,6%,0,-22%,-9%,?
COc1ccccc1NC1=C(N2CCCCC2)C(=O)c2ccccc2C1=O,?,-51*,4%,?,13µM*
O=C(NCCO)c1ccc(Oc2ccc(C(F)(F)F)cc2[N+](=O)[O-])cc1,7%[2.34 µM],-4,23%,-5%,-4%
COc1c(C)cc(S(=O)(=O)NCCc2c(C)[nH]c3ccccc23)c(C)c1C,?,.,.,16µM*[quencher],?
O=[N+]([O-])c1ccc(N2CCN(C(=S)NC3CCCCC3)CC2)cc1,0%,.,11%,?,10µM*
Nc1[nH]n2c(=O)cc(-c3ccccc3)nc2c1N=Nc1ccc(S(N)(=O)=O)cc1,3%,6,3%,?,2.2µM*
COc1ccc(Nc2nc(S(=O)(=O)c3ccc(C)cc3)c(Cl)s2)cc1,4%,-5,7%,10µM*[quencher],-17%
COc1ccc(NC(=O)CSc2nc3cc(OC)c(OC)cc3c3nc(-c4ccccc4)nn23)cc1Cl,-9%,.,.,-17%,-1%
OCC1OC(Oc2cccc3ccccc23)C(O)C(O)C1O (stereo not drawn),.,0,11%,.,.
O=C(/C=C/c1ccco1)N(Cc1cccc(Br)c1)C1CCS(=O)(=O)C1 (stereo not drawn),-6%,2,?,-2%,.
Cc1ccc(Cl)cc1N1C(=O)N(Cc2ccc(C#N)cc2)c2ccccc2S1(=O)=O,?,.,.,-23%,8%
SMILES,Tau FP inhib,FBPA coupling cs,Sfp PPTase inh,Tau fluor cs,Tau fibril ThT
N[C@H](C(=O)O)c1ccc(O)c(C(=O)O)c1,0%,0,20µM*,-3%,0%
CCC(=O)Nc1ccc(C(=O)N/N=C/c2c(C)[nH]c3ccccc23)cc1,?,0,-4%,?,11µM*
Cc1cc(Cl)c(OCCOCCN2CCCC(C)C2)c(Br)c1 (stereo not drawn),-2%,3,-14%,-5%,-13%
Oc1c(C2=NCCNC(C(F)(F)F)=C2)ccc2ccccc12,?,-11,-23%,?,6.3µM*
COc1ccc(C[C@H]2CN3C(=NC[C@H]3Cc3ccccc3)N2CCNC(=O)c2ccc(C)c(Br)c2)cc1,1%,1,50µM*,10%,-17%
COC(=O)CCCC1=CC2=C(c3ccccc3)C(=O)C(C)(OC(=O)C3CCCC3)C(=O)C2=CN1CCN1CCOCC1 (stereo not drawn),-3%[11.6 µM],-35*!,-5%,-6%[11.6 µM],-13%[11.5 µM]
O=C(CSc1nnc(-c2ccco2)n1Cc1ccccc1)c1ccccc1,-12%,0,56µM*,-8%,-14%
O=C(Nc1cccc(C(F)(F)F)c1)c1cccc(C(=O)Nc2cccc(C(F)(F)F)c2)c1,?,.,.,-13%,12%
CCOC(=O)N1C(COCc2ccccc2)C=CCS1(=O)=O (stereo not drawn),.,1,28%,.,.
O=C(CCSCCC(=O)NCc1ccco1)NCc1ccco1,?,-1,16µM*,-21%,14µM*
CC(/C=C/c1ccco1)=N\NC(=O)c1cccnc1,?,-9,56µM*,-26%,28µM*
N#Cc1ccc(N2C(=O)[C@@H]3C(C(=O)c4cnccn4)=NN[C@@H]3C2=O)cc1,-5%,0,18µM*,-16%,?
O=C(Nc1ccc(N2CCN(C(=O)c3ccc(Cl)cc3)CC2)cc1)c1ccc([N+](=O)[O-])o1,4%,1,7%,?,13µM*
CCCCCOCC1CC(C/C(C)=N/Nc2nc(-c3ccccc3)cs2)C(=O)O1 (stereo not drawn),-7%,2,71µM*,?,?
